The source of these data is PubChem BioAssay.

The assay can be described thus: liver-stage malaria parasite growth inhibition, primary screen, cell-based, HepG2, luciferase luminescence, HepG2 viability (AID 624349).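 Further: 100% = mean of DMSO negative control wells on the same plate.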 Conditions: P. berghei liver stage in HepG2, luciferase luminescence, concentration not given here; parasite load remaining: stronger effect = lower value; viability: measured here: HepG2 viability without parasites.

The structures appear in SMILES notation. Values joined by “and” are separate entries in the source; they are usually repeats but may differ in a detail not shown here. Identical values can stand only once. Active and inactive are the calls of the source. No stated cut-off is given here; in the data, active means parasite load remaining mostly below about 12% (no sharp cut-off); inactive means mostly above about 10%. Numbered stars: 1 amine (or outer) side, 2 acyl side, 3 side chain; on linkers, the order of the positions; unused ones are H or OH. Bridge positions count the residues as written; N and C are the ends. Square brackets hold non-standard residues; d marks the D form. Peptide text beside a SMILES is read from it. * marks the point of attachment. Heptanoyl(6-Me) = CC(C)CCCCC(=O)*; X3 = CC(C)C(CN[*:1])C(=O)[*:2]; Dab = NCC[CH](N)C(=O)O

Take `Cc1ncc2ccccc2c1C#N`: the parasite load remaining was 44.1% (inactive) and the viability worked out at 86.2%.
Turning to `O=C(Nc1ccc(Cl)cc1)c1ccccc1NCc1ccncc1`, the parasite load remaining was 39.8% (inactive) and the viability stood at 69%.
With `O=C(O)Cc1c2ccccc2n2c1[nH]c(=O)c1ccccc12`, the parasite load remaining is 35.1% (inactive) and the viability was determined as 170%.
In the same order, the values of `O=C1NC(=O)C(c2cn(CCCO)c3ncccc23)=C1c1cnccn1` are 39.6% (inactive) and 97.4%.
Regarding `O=C1NC(=O)/C(=C/c2ccc3c(c2)OCO3)S1`, the parasite load remaining is 37.6% (inactive) and the viability came out at 63.8%.
As for `O=C(c1cc2cc(O)ccc2[nH]1)c1cc2cc(O)ccc2[nH]1`, the parasite load remaining was 37.2% (inactive) and the viability came out at 97.4%.
Turning to `O=c1c(O)c(-c2ccc(O)c(O)c2)oc2cc(O)c(O)c(O)c12`, the parasite load remaining was 32.1% (inactive) and the viability amounted to 88.8%.
With `O=C1NC(=O)C(c2cn(CCCn3ccnc3)c3ccccc23)=C1Nc1ccccc1`, the parasite load remaining was 35% (inactive) and the viability came to 61.8%.
As to `CCCC(=O)Oc1ccc2[nH]c(C(=O)c3cc4ccccc4[nH]3)cc2c1`, the parasite load remaining was 38.9% (inactive) and the viability is 104%.
For `CCN(CC)C(=O)c1ccc(Nc2nc(OCC3CCCCC3)c3[nH]cnc3n2)cc1`, the parasite load remaining is 41.1% (inactive) and the viability worked out at 89.4%.
As to `CCCOc1ccc(/C=C2\SC(=O)NC2=O)cc1`, the parasite load remaining is 54.3% (inactive) and the viability came to 111%.
As for `Ic1cccc(CSc2nnc(-c3ccncc3)o2)c1`, the parasite load remaining was 20.8% (inactive) and the viability is 98.7%.
Take `COc1ccc(-c2cnc3c(-c4ccsc4)cnn3c2)cc1`: the parasite load remaining is 16.9% (inactive) and the viability is 67.4%.
Take `O=C(O)c1ccc2c3c1cccc3c(=O)n1c3ccccc3nc21`: the parasite load remaining was 44% (inactive) and the viability was 75.2%.
Regarding `CC(=O)NC1SCCC1=O` (centres undefined), the parasite load remaining is 139% (inactive) and the viability amounted to 87.1%.
For `COC1[C@@H](OC)C[C@H](C)[C@@H](OC)C2=CC(=O)C=C(NC(=O)/C(C)=C/C=C\C(OC)[C@@H](OC(N)=O)/C(C)=C/[C@@H]1C)C2=O` (some centres undefined), the parasite load remaining is 25.3% (inactive) and the viability was determined as 84.1%.
Turning to `O=C(c1ccccc1)c1ccc(N2CCOCC2)cc1O`, the parasite load remaining was 40.6% (inactive) and the viability worked out at 74.9%.
For the molecule `Cc1cncc2cccc(S(=O)(=O)N3CCCN(C(=O)CN)C[C@H]3C)c12`, the parasite load remaining is 43.2% (inactive) and the viability amounted to 68.1%.
`O=c1c(-c2ccc(F)cc2)c(-c2ccncc2)[nH]n1-c1ccc(Cl)cc1`: the parasite load remaining is 36.4% (inactive) and the viability turned out to be 68.5%.
As to `CC[C@H](CO)Nc1nc(NCc2ccccc2O)c2ncn(C(C)C)c2n1`, the parasite load remaining is 34.4% (inactive) and the viability is 146%.
In the case of `CCCCCCOC(=O)[C@]1(O)C[C@@H]2O[C@@]1(C)n1c3ccccc3c3c4c(c5c6ccccc6n2c5c31)C(=O)NC4`, the parasite load remaining was 55.7% (inactive) and the viability is 93.7%.
On to `O=C(Nc1cccc(Nc2cc(Nc3cccc(C(F)(F)F)c3)ncn2)c1)C1CC1`, for which the parasite load remaining was 48.9% (inactive) and the viability turned out to be 163%.
Take `O=C1NCCc2[nH]c(-c3ccnc(-c4cnc5ccccc5c4)c3)cc21`: the parasite load remaining was 35.3% (inactive) and the viability was 77.1%.
In the same order, the values of `O=C1c2ccccc2-c2nc3nnnn3nc21` are -1.07% (inactive) and 0.01%.
For `Cn1cc(/C=C2\C(=O)Nc3ccc(S(N)(=O)=O)cc32)c2ccccc21` the same measures were 59.7% (inactive) and 106%.
For the molecule `c1ccc(-c2cnc(Nc3ccc(OCCN4CCCC4)cc3)s2)cc1`, the parasite load remaining is 46.3% (inactive) and the viability was found to be 100%.
For `CC(C)n1cnc2c(NCc3ccccc3O)nc(NCCCO)nc21`, the parasite load remaining is 37.8% (inactive) and the viability was found to be 118%.
Take `Cn1cnc2cc3c(Nc4cccc(Br)c4)ncnc3cc21`: the parasite load remaining is 14.5% (inactive) and the viability came out at 165%.
Take `O=C(Nc1cccc(Nc2nccc(Nc3cccc(C(F)(F)F)c3)n2)c1)C1CC1`: the parasite load remaining is 36.9% (inactive) and 34.4% (inactive); the viability is 99.7% and 89.6%.
As for `COC1=C[C@]23CCCN2CCc2cc4c(cc2[C@]3(C)C1OC(=O)[C@@](O)(CCCC(C)(C)O)CC(=O)O)OCO4` (some centres undefined), the parasite load remaining was -0.16% (inactive) and the viability was determined as 37.5%.
Consider `N#C/C(=C(/N)Sc1ccccc1N)c1cccc(C(O)c2ccncc2)c1` (centres undefined), for which the parasite load remaining is 49.2% (inactive) and the viability turned out to be 70%.
For `CCN(CC)CCNC(=O)c1c(C)[nH]c(/C=C2\C(=O)Nc3ccc(Cl)cc32)c1C` the same measures were 49.7% (inactive) and 69.1%.
For `COc1ccc(S(=O)(=O)Nc2ccccc2CN(C)C/C=C/c2ccc(Cl)cc2)cc1`, the parasite load remaining is 36.4% (inactive) and the viability worked out at 93.6%.
For `COc1cc(Nc2ncc3ccn(-c4cccc(CCC#N)c4)c3n2)cc(OC)c1OC` the same measures were 50.6% (inactive) and 164%.
Turning to `c1ccc2c(-c3ccncc3)c[nH]c2c1`, the parasite load remaining was 30.9% (inactive) and the viability was 66.5%.
For the molecule `COc1ccc2c(c1)c1c3c(c4c5ccccc5n(C)c4c1n2CC(O)CN(C)C)C(=O)NC3=O` (centres undefined), the parasite load remaining is 65.8% (inactive) and the viability was determined as 144%.
On to `CC(C)CCCCC(=O)NC(CCN)C(=O)NC(C(=O)NC(CCN)C(=O)NC1CCNC(=O)C(C(C)O)NC(=O)C(CCN)NC(=O)C(CCN)NC(=O)C(C(C)C)CNC(=O)C(CC(C)C)NC(=O)C(CCN)NC1=O)C(C)O` (centres undefined) ({Heptanoyl(6-Me)}-[Dab]T[Dab][Dab][Dab]L[X3][Dab][Dab]T; lactam 4-C; configuration not given here), for which the parasite load remaining was 68.1% (inactive) and the viability is 75.2%.
As for `CC[n+]1c(/C=C/N(C)c2ccccc2)n(-c2ccccc2)c2ccc(-c3nc4ccccc4s3)cc21`, the parasite load remaining was 33.2% (inactive) and the viability turned out to be 152%.
On to `CCc1[nH]c(-c2ccc(OC)cc2)nc1-c1ccncc1`, for which the parasite load remaining is 30.1% (inactive) and the viability is 82.4%.
For the molecule `CC(C)n1cnc2c(Nc3cccc(Cl)c3)nc(NCCO)nc21`, the parasite load remaining was 37.9% (inactive) and the viability was found to be 90.9%.
Turning to `COc1cc2ncn(-c3cc(OCc4ccc(S(C)(=O)=O)cc4)c(C(N)=O)s3)c2cc1OC`, the parasite load remaining was 30% (inactive) and the viability worked out at 67.4%.
In the case of `N=c1ccn2c(n1)O[C@@H]1C2O[C@H](CO)[C@H]1O` (some centres undefined), the parasite load remaining was 234% (inactive) and the viability is 85%.
In the case of `Cc1cc(Nc2nc(-c3ccccc3)nc3ccccc23)n[nH]1`, the parasite load remaining is 33.3% (inactive) and the viability was found to be 117%.
In the same order, the values of `CC(C)(C)c1ccc(S(=O)(=O)Nc2ccc(-n3ccnc3)cc2)cc1` are 37.4% (inactive) and 67.1%.
In the same order, the values of `Cc1cc(C=C2C(=O)C=CC2=O)cc(C)c1O` are 28.7% (inactive) and 70.7%.
For `Nc1ncnc2c1cnn2-c1ccccc1`, the parasite load remaining was 72% (inactive) and the viability turned out to be 108%.
For `Nc1c(O)cccc1C(=O)CC(N)C(=O)O` (centres undefined) the same measures were 62.4% (inactive) and 73.1%.
On to `Cc1nc2cc3nc(-c4cccs4)cnc3cc2n1C`, for which the parasite load remaining is 6.62% (active) and the viability worked out at 168%.
As to `O=C(Nc1ccc(-c2cn[nH]c2)cc1)C1COc2ccccc2O1` (centres undefined), the parasite load remaining is 48.6% (inactive) and the viability was 62.7%.
Turning to `Nc1nc(O)c(C2=C3C(=Nc4ccccc43)C(=O)NCC2)[nH]1`, the parasite load remaining was 45.8% (inactive) and the viability came out at 99.9%.
As to `O=c1[nH]c(O)c2c1c1c3ccccc3nc1n1cncc21`, the parasite load remaining was 34.3% (inactive) and the viability is 93.6%.
As for `Cn1c(O)c(-c2[nH]c3ccccc3c2N=O)c2ccc(Br)cc21`, the parasite load remaining is 27.7% (inactive) and the viability worked out at 171%.
As for `N#Cc1cnc2cnc(NCc3cccnc3)cc2c1NC1CCCCCC1`, the parasite load remaining was 36% (inactive) and the viability came out at 65.1%.
Regarding `NCCCn1cc(C2=C(c3c[nH]c4ccccc34)C(=O)NC2=O)c2ccccc21`, the parasite load remaining is 53.3% (inactive) and the viability is 148%.
As to `CCCCn1c2ccc(O)cc2c2c3c(c(-c4ccccc4Cl)cc21)C(=O)NC3=O`, the parasite load remaining was 56.2% (inactive) and the viability is 74.7%.
As for `Cc1nc(-c2ccccc2)c(-c2ccncc2)o1`, the parasite load remaining is 46.9% (inactive) and the viability turned out to be 64.2%.
On to `COC1C=CC23c4cc5c(cc4CN(C[C@H]2O)[C@@H]3C1)OCO5` (some centres undefined), for which the parasite load remaining was 2.19% (inactive) and the viability turned out to be 98.9%.
Regarding `CCCCc1c(-c2ccc(O)cc2)[nH]c2nccnc12`, the parasite load remaining was 46.4% (inactive) and the viability worked out at 112%.
`CNc1cc2c(Nc3cccc(Br)c3)ncnc2cn1`: the parasite load remaining is 49.2% (inactive) and the viability amounted to 157%.
In the case of `Cn1nc2c3c(cccc31)C(=O)c1ccccc1-2`, the parasite load remaining was 28.1% (inactive) and the viability is 83.8%.
`Cc1nc(N)sc1-c1ccnc(Nc2cccc([N+](=O)[O-])c2)n1`: the parasite load remaining was 60.6% (inactive) and the viability stood at 87.6%.
Regarding `COc1cc2nccc(Oc3ccc(NC(=S)NC(=O)c4ccccc4C)cc3)c2cc1OC`, the parasite load remaining was 22.3% (inactive) and the viability was 80.3%.
For `COc1cc2ncnc(N3CCN(C(=O)Nc4ccc(Oc5ccccc5)cc4)CC3)c2cc1OC` the same measures were 27.2% (inactive) and 89.5%.
In the case of `CCOc1cc2ncnc(Nc3cccc(Br)c3)c2cc1OCC`, the parasite load remaining is 50.2% (inactive) and the viability is 132%.
In the case of `N#Cc1cnc2cnc(NCc3cccnc3)cc2c1Nc1ccc(F)c(Cl)c1`, the parasite load remaining is 47.9% (inactive) and the viability came to 84.2%.
Take `O=C1NC(=NCc2cccs2)S/C1=C\c1ccc2ncccc2c1`: the parasite load remaining is 27.7% (inactive) and the viability was 96.3%.
For `COc1cc2ncnc(Nc3ccc(OCc4ccccc4)cc3)c2cc1OC` the same measures were 51.2% (inactive) and 119%.
As for `O=C1Nc2ccccc2/C1=C\c1c(Cl)[nH]c2ccccc12`, the parasite load remaining was 35% (inactive) and the viability came to 118%.
Take `O=C1NC(=O)c2c1c(-c1ccccc1Cl)cc1[nH]c3ccc(O)cc3c21`: the parasite load remaining is 32.6% (inactive) and the viability is 81%.
Consider `CN(C)c1ccc(/C=C2/C(=O)Nc3ccccc32)cc1`, for which the parasite load remaining was 34.8% (inactive) and the viability came to 126%.
For the molecule `CC(C)C(CO)Nc1nc(Nc2cccc(Cl)c2)c2ncn(C(C)C)c2n1` (centres undefined), the parasite load remaining is 30.5% (inactive) and the viability came out at 63.2%.
In the case of `Nc1nc(Nc2ccc(S(N)(=O)=O)cc2)nn1C(=S)Nc1c(F)cccc1F`, the parasite load remaining was 8.25% (active) and the viability came out at 93.1%.
